Laboratory results published in PubChem BioAssay AID1159580 (chemical genetic matrix, 2015).
Where “and” joins values, the source holds several entries; their conditions need not be identical. Identical values can stand only once. The whole screen tested about 5,500 compounds, of which about 2,000 (36%) were called active. Inconclusive results (about 18%) are left out. No stated cut-off is given here; in the data, active means normalized growth mostly below about 0.91 (no sharp cut-off); inconclusive means no clear call, values can overlap the other calls; inactive means mostly above about 0.92. The list shows a part of the results.

Assay: chemical genetic growth profiling, strain panel (AID 1159580);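 further: tested at 20 µM; growth read once vehicle control cultures reached saturation at 30 °C; 1 = growth at the plate median or of vehicle wells; lower values mean less growth of the strain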
Conditions: S. cerevisiae deletion strains, growth OD

Measured: normalized growth

Nc1ccc(C(=O)O)c(O)c1
inactive: locus YAL021C, strain ccr4, hits give low values 0.972 | locus YAL026C, strain drs2, hits give low values 1 | locus YAL030W, strain snc1, hits give low values 1 | locus YBL061C, strain skt5, hits give low values 0.989 | locus YBR009C, strain hhf1, hits give low values 1.02 | locus YBR021W, strain FUR4, hits give low values 1.01 | locus YBR023C, strain chs3, hits give low values 0.984 | locus YBR171W, strain sec66, hits give low values 0.98 | locus YBR229C, strain ROT2, hits give low values 1 | locus YBR231C, strain swc5, hits give low values 1 | locus YBR279W, strain paf1, hits give low values 0.996 | locus YCL011C, strain gbp2, hits give low values 0.991 | locus YCL016C, strain dcc1, hits give low values 0.965 | locus YCL029C, strain bik1, hits give low values 0.997 | locus YCL061C, strain MRC1, hits give low values 0.979 | locus YCL069W, strain vba3, hits give low values 0.99 | locus YCR088W, strain abp1, hits give low values 0.997 | locus YDL005C, strain med2, hits give low values 0.989 | locus YDL035C, strain GPR1, hits give low values 1.02 | locus YDL040C, strain nat1, hits give low values 0.99 | locus YDL074C, strain BRE1, hits give low values 1.01 | locus YDL101C, strain DUN1, hits give low values 1.01 | locus YDL134C, strain PPH21, hits give low values 1 | locus YDL185W, strain tfp1, hits give low values 1 | locus YDL192W, strain arf1, hits give low values 0.994 | locus YDR001C, strain nth1, hits give low values 0.989 | locus YDR069C, strain doa4, hits give low values 1 | locus YDR101C, strain arx1, hits give low values 1.01 | locus YDR137W, strain rgp1, hits give low values 0.959 | locus YDR150W, strain NUM1, hits give low values 1.01 | locus YDR159W, strain sac3, hits give low values 1.02 | locus YDR162C, strain NBP2, hits give low values 1.01 | locus YDR195W, strain ref2 0.996 | locus YDR297W, strain sur2, hits give low values 1.01 | locus YDR318W, strain mcm21, hits give low values 1.01 | locus YDR334W, strain swr1, hits give low values 0.98 | locus YDR335W, strain msn5, hits give low values 0.993 | locus YDR388W, hits give low values 1 | locus YDR392W, strain spt3, hits give low values 0.931 | locus YDR502C, strain sam2, hits give low values 0.998 | locus YEL003W, strain gim4, hits give low values 1.02 | locus YEL037C, strain rad23, hits give low values 1 | locus YEL061C, strain CIN8 (second series), hits give low values 0.994 | locus YEL061C, strain CIN8, hits give low values 1.01 | locus YER015W, strain faa2, hits give low values 0.999 | locus YER016W, strain bim1, hits give low values 1 | locus YER110C, hits give low values 1 | locus YER111C, strain swi4, hits give low values 0.984 | locus YER155C, strain BEM2 (second series), hits give low values 1 | locus YER155C, strain BEM2, hits give low values 1 | locus YER167W, strain BCK2, hits give low values 1.01 | locus YFR010W, strain ubp6, hits give low values 1 | locus YGL078C, strain dbp3, hits give low values 0.995 | locus YGL086W, strain mad1, hits give low values 0.997 | locus YGL167C, strain pmr1, hits give low values 0.992 | locus YGL173C, strain kem1, hits give low values 0.99 | locus YGL227W, strain vid30, hits give low values 0.991 | locus YGL240W, strain doc1, hits give low values 0.997 | locus YGL248W, strain PDE1, hits give low values 0.999 | locus YGL253W, strain hxk2, hits give low values 0.978 | locus YGR135W, strain pre9, hits give low values 0.993 | locus YGR252W, strain gcn5, hits give low values 0.959 | locus YHR013C, strain ard1, hits give low values 0.961 | locus YHR027C, strain rpn1, hits give low values 0.997 | locus YHR030C, strain SLT2, hits give low values 0.974 and 1.01 and 1.07 | locus YHR079C, strain IRE1 (second series), hits give low values 1 | locus YHR079C, strain IRE1, hits give low values 1.02 and 1.04 | locus YHR094C, strain hxt1, hits give low values 0.997 | locus YHR129C, strain ARP1, hits give low values 1.01 | locus YHR142W, strain chs7, hits give low values 0.964 | locus YHR200W, strain rpn10, hits give low values 0.999 | locus YIL066C, strain RNR3, hits give low values 1.03 | locus YIL073C, strain SPO22, hits give low values 1.04 | locus YIL125W, strain kgd1, hits give low values 1 | locus YIR030C, strain dcg1, hits give low values 1 | locus YJL092W, strain hpr5, hits give low values 0.984 | locus YJL095W, strain BCK1 (second series), hits give low values 0.997 | locus YJL095W, strain BCK1, hits give low values 0.994 and 1.01 and 1.04 | locus YJL115W, strain asf1, hits give low values 0.99 | locus YJL129C, strain trk1, hits give low values 0.968 | locus YJL134W, strain LCB3, hits give low values 1.01 | locus YJL154C, strain vps35, hits give low values 0.99 | locus YJL164C, strain tpk1, hits give low values 1.01 | locus YJL166W, strain qcr8, hits give low values 0.962 | locus YJL168C, strain set2, hits give low values 1 | locus YJL187C, strain SWE1 (second series), hits give low values 1.01 | locus YJL187C, strain SWE1, hits give low values 0.999 | locus YJR043C, strain POL32, hits give low values 1.01 | locus YJR066W, strain TOR1, hits give low values 0.963 and 0.985
